The values that follow come from PubChem BioAssay (Tox21).

Where “and” joins values, the source holds several entries; their conditions need not be identical. Identical values can stand only once. Records with an inconclusive call do not appear. Some structures have more than one record in an assay (separate samples or runs), and their calls can disagree. Calls of active or inactive are those of the source. Unless noted, the call rests on the fitted dose curve; in most records, active means well fitted curve in the direction sought with a large enough effect in the repeat runs; inconclusive means weak or mixed curves; inactive means no such curve, though single readings can be large; an effect the other way counts as inactive or inconclusive.

Assay [1] can be described thus: qHTS assay to identify aromatase inhibitors - cell viability counter screen (AID 743084).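 Further: cells stimulated with testosterone during compound exposure; nearly all actives have a fitted effect of over 55% in size.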 Further: potency means the concentration at half of the fitted maximal effect. Background: In qHTS, concentration-response curves come from the screen itself.
Assay [2] addresses Aryl hydrocarbon receptor (Homo sapiens) (UniProt P35869). Nature of the assay: qHTS assay to identify small molecule that activate the aryl hydrocarbon receptor (AhR) signaling pathway (AID 743085).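 Further: HG2L7.5c1 human HepG2 liver cells with stably integrated DRE-driven firefly reporter; series mostly up to about 70 µM; nearly all actives have a fitted effect of over 15% in size.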 In a few lines: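 Reporter assay in engineered HepG2 line HG2L7.5c1, whose plasmid carries twenty dioxin responsive elements upstream of firefly luciferase. Treatment lasted 24 h at 37C; ONE-Glo luminescence gauged induction.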

Assay [3] is described as follows: qHTS assay to identify small molecule that activate the aryl hydrocarbon receptor (AhR) signaling pathway - cell viability counter screen (AID 743086). Further: nearly all actives have a fitted effect of over 45% in size. Further: potency means the concentration at half of the fitted maximal effect. In a few lines: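 HepG2-AhR-luc (HG2L7.5c1) cells, 4000/well, were preincubated 5 h at 37C, exposed to compound in qHTS format for 24 hr at 37C, then given CellTiter-Fluor for 30 min; viability was read as fluorescence in the reporter wells.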

Assay [4] in a line: qHTS assay for small molecule agonists of the antioxidant response element (ARE) signaling pathway (AID 743202; active means well fitted activation curve with a large enough effect in the signal ratio in the repeat runs, not every such curve was filed as active; the % refers to the signal ratio; further: potency means the concentration at half of the fitted maximal effect). In a few lines:
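Compounds delivered in DMSO to ARE-bla HepG2 cells (2,000 cells/well, pre-incubated 5 h) and left 16 h at 37 C. LiveBLAzer B/G FRET substrate then added for 2 h at RT before fluorescence reading.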

Assay [5] in a line: qHTS assay for small molecule agonists of the antioxidant response element (ARE) signaling pathway - cell viability counter screen (AID 743203; calls by dose curve; further: nearly all actives have a fitted effect of over 55% in size; further: potency means the concentration at half of the fitted maximal effect). In short, it runs like this: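 Compounds in DMSO were pinned onto ARE-bla HepG2 cells plated 5 hrs earlier at 2,000 cells/well. Sixteen hours later at 37C/5% CO2, CellTiter-Glo was added and luminescence measured after 30 min at room temperature.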

Assay [6] is described as follows: qHTS assay for small molecule activators of the heat shock response signaling pathway - cell viability counter screen (AID 743209). Further: nearly all actives have a fitted effect of over 50% in size. In a few lines:
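Counter screen for cytotoxicity in HeLa HSE-bla reporter cells. Treatment was 5 h at 37 C; viability was detected by luminescent ATP assay (CellTiter-Glo) in the same wells as the beta-lactamase read.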

The nature of assay [7]: qHTS assay to identify small molecule agonists of the peroxisome proliferator-activated receptor delta (PPARd) signaling pathway - cell viability counter screen (AID 743211). Further: nearly all actives have a fitted effect of over 55% in size. Further: potency means the concentration at half of the fitted maximal effect. In short, it runs like this:
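Multiplexed format: after the 2 h room-temperature LiveBLAzer B/G FRET step, CellTiter-Glo was added to the same wells. Luminescence after 30 min gave cell viability; compound exposure was 17 h at 37C.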

For assay [8], the target named is Peroxisome proliferator-activated receptor delta (Homo sapiens) (UniProt Q03181). Put plainly: qHTS assay to identify small molecule agonists of the peroxisome proliferator-activated receptor delta (PPARd) signaling pathway (AID 743212; calls by dose curve). In short, it runs like this:
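A PPARd-bla HEK293H line with beta-lactamase under an Upstream Activator Sequence is treated with compounds at 37 C. Substrate loading for 2 h at room temperature precedes the fluorescence measurement.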

A short description of assay [9]: qHTS assay to identify small molecule agonists of the farnesoid-X-receptor (FXR) signaling pathway - cell viability counter screen (AID 743218). Further: nearly all actives have a fitted effect of over 45% in size. Further: potency means the concentration at half of the fitted maximal effect. In a few lines:
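After 16 h at 37 C with test compounds, FXR-bla HEK 293T cells were given LiveBLAzer B/G substrate for 2 h at RT and then CellTiter-Glo; luminescence was taken after 30 min.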

Assay [10] concerns the target Vitamin D3 receptor (Homo sapiens) (UniProt P11473). Nature of the assay: qHTS assay to identify small molecule agonists of the vitamin D receptor (VDR) signaling pathway (AID 743222; calls by dose curve). In a few lines: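 VDR-bla cells were seeded, left 4 h, treated with compounds in DMSO for 16 h, incubated 2 h at RT with B/G FRET substrate, and read for fluorescence.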
Assay [11] has the same target. Put plainly: qHTS assay to identify small molecule antagonists of the vitamin D receptor (VDR) signaling pathway (AID 743223; active means well fitted inhibition curve with a large enough effect in the signal ratio in the repeat runs, not every such curve was filed as active; the % refers to the signal ratio). In a few lines:
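After VDR-bla cells are plated and left 4 h at 37C, DMSO-dissolved compounds and 3 nM (final) calcitriol agonist are added. Incubation continues 16 h at 37C; FRET beta-lactamase substrate then develops 2 h at room temperature.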

Assay [12] addresses Peroxisome proliferator-activated receptor gamma (Homo sapiens) (UniProt P37231). Put plainly: qHTS assay to identify small molecule agonists of the peroxisome proliferator-activated receptor gamma (PPARg) signaling pathway (AID 743094; active means well fitted activation curve with a large enough effect in the signal ratio in the repeat runs, not every such curve was filed as active; the % refers to the signal ratio). In short, it runs like this: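 Following 5 h plating at 37C, PPARg-bla HEK293H cells receive compound or DMSO for 17 h; fluorescence intensity is recorded after LiveBLAzer B/G loading for 1 h at room temperature.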

A short description of assay [13]: qHTS assay to identify small molecule antagonists of the peroxisome proliferator-activated receptor gamma (PPARg) signaling pathway - cell viability counter screen (AID 743194). Further: nearly all actives have a fitted effect of over 55% in size. In a few lines: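 PPARg-UAS-bla HEK293H cells were plated, rested 5 h at 37 C, then treated with compounds plus rosiglitazone (50 nM final) for 17 h at 37 C; viability was then read by CellTiter-Glo luminescence after 30 min at room temperature.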

Assay [14] is described as follows: qHTS assay to identify small molecule antagonists of the peroxisome proliferator-activated receptor delta (PPARd) signaling pathway - cell viability counter screen (AID 743213). Further: nearly all actives have a fitted effect of over 50% in size. In short, it runs like this: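 PPARd-bla HEK293H cells (3000/well) got compound plus 300 nM L165041 agonist for 17 h at 37 C. Viability in the same wells came from CellTiter-Glo luminescence after 30 min at room temperature.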

The target of assay [15] is Peroxisome proliferator-activated receptor delta (Homo sapiens) (UniProt Q03181). Nature of the assay: qHTS assay to identify small molecule antagonists of the peroxisome proliferator-activated receptor delta (PPARd) signaling pathway (AID 743215; active means well fitted inhibition curve with a large enough effect in the signal ratio in the repeat runs, not every such curve was filed as active; the % refers to the signal ratio;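 further: cells stimulated with agonist L165041 at 300 nM final during compound exposure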; further: potency means the concentration at half of the fitted maximal effect). In short, it runs like this: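 With L165041 present at 300 nM final, compounds were incubated 17 h at 37 C on PPARd UAS-bla HEK293H cells. A FRET-based beta-lactamase substrate was then applied for 2 h at room temperature and fluorescence intensity recorded.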

Assay [16] can be described thus: qHTS assay to identify small molecule antagonists of the farnesoid-X-receptor (FXR) signaling pathway - cell viability counter screen (AID 743221; active means well fitted cell-killing curve with a large enough effect in the repeat runs, not every such curve was filed as active; further: nearly all actives have a fitted effect of over 50% in size). In a few lines:
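CellTiter-Glo, 30 min RT, luminescence; same wells as the LiveBLAzer FRET read. Cells: FXR-UAS-bla HEK 293T. Treatment: compound with chenodeoxycholic acid 50 uM final, 16 h at 37 C.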

The nature of assay [17]: qHTS assay for small molecule activators of the heat shock response signaling pathway (AID 743210; active means well fitted activation curve with a large enough effect in the signal ratio in the repeat runs, with a control signal flat, not every such curve was filed as active; the % refers to the signal ratio;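 further: HeLa cells with beta-lactamase reporter driven by heat shock elements; series mostly up to about 63 µM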). In a few lines: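 Reporter gene assay: HeLa cells stably bearing an HSE-bla construct, compound treatment 5 h at 37 C, LiveBLAzer substrate 2.5 h at RT, fluorescence intensity.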
The target in assay [18] is Bile acid receptor (Homo sapiens) (UniProt Q96RI1). Nature of the assay: qHTS assay to identify small molecule agonists of the farnesoid-X-receptor (FXR) signaling pathway (AID 743220; active means well fitted activation curve with a large enough effect in the signal ratio in the repeat runs, not every such curve was filed as active; the % refers to the signal ratio; further: potency means the concentration at half of the fitted maximal effect). In short, it runs like this:
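Beta-lactamase reporter under UAS control in GeneBLAzer FXR HEK 293T cells (5000/well) measured with LiveBLAzer FRET substrate after 2 h at room temperature. Compound exposure lasted 16 h at 37C.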

Assay [19] concerns the target Peroxisome proliferator-activated receptor gamma (Homo sapiens) (UniProt P37231). Put plainly: qHTS assay to identify small molecule antagonists of the peroxisome proliferator-activated receptor gamma (PPARg) signaling pathway (AID 743191; calls by dose curve; further: nearly all actives have a fitted effect of over 30% in size; further: potency means the concentration at half of the fitted maximal effect). In short, it runs like this:
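GeneBLAzer PPARg UAS-bla HEK293H cells carrying a UAS-driven beta-lactamase reporter were plated at 3000 cells/well, preincubated 5 h at 37C, then given compound for 17 h at 37C; LiveBLAzer B/G FRET substrate was read after 1 h at room temperature.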

The target in assay [20] is Bile acid receptor (Homo sapiens) (UniProt Q96RI1). Put plainly: qHTS assay to identify small molecule antagonists of the farnesoid-X-receptor (FXR) signaling pathway (AID 743217; active means well fitted inhibition curve with a large enough effect in the signal ratio in the repeat runs, not every such curve was filed as active; the % refers to the signal ratio). In a few lines: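 In this cell-based antagonist screen, inhibition of CDCA-driven (50 uM final) UAS-beta-lactamase expression in HEK 293T cells was measured by FRET fluorescence following 16 h compound exposure at 37 °C.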
Sequence of Bile acid receptor (Homo sapiens) (Q96RI1 whole entry, looked up): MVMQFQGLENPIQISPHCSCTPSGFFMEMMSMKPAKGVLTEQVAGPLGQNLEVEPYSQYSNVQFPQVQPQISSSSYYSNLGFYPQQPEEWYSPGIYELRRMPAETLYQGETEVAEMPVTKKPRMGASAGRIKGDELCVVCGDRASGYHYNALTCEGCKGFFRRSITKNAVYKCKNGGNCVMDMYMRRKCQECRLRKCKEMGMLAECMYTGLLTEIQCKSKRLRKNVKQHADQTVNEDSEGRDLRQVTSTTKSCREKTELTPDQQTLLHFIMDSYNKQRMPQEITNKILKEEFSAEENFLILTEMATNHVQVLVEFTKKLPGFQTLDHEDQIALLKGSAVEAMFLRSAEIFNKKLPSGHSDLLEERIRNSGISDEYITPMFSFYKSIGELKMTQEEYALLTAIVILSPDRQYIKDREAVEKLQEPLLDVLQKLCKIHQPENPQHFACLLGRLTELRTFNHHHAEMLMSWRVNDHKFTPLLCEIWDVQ

Sequence of Peroxisome proliferator-activated receptor delta (Homo sapiens) (Q03181 whole entry, looked up): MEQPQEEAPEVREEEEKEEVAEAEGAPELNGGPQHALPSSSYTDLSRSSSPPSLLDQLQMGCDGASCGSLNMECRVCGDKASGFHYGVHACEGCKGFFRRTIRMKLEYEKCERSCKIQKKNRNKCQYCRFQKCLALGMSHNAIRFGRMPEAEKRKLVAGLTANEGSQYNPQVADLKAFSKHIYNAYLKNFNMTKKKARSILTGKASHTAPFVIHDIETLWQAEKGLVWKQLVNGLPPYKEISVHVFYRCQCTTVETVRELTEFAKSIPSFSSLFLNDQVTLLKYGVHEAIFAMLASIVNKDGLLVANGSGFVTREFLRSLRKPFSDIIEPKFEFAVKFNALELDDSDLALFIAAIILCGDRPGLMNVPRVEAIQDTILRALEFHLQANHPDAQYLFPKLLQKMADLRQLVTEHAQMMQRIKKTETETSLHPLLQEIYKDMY
Sequence of Peroxisome proliferator-activated receptor gamma (Homo sapiens) (P37231 whole entry, looked up): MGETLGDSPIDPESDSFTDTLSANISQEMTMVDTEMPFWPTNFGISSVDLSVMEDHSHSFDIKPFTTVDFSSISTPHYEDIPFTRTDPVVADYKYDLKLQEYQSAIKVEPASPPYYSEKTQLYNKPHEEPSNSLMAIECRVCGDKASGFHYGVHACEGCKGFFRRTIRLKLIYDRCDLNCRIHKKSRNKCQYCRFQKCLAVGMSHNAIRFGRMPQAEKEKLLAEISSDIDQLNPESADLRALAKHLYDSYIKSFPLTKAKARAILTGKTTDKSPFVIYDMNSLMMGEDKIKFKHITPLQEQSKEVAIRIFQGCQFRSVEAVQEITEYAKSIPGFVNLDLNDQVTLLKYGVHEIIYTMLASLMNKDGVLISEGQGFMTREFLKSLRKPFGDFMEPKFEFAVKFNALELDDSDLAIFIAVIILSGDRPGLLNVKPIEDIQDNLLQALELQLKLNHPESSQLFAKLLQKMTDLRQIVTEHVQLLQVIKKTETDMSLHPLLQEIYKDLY
Sequence of Vitamin D3 receptor (Homo sapiens) (P11473 whole entry, looked up): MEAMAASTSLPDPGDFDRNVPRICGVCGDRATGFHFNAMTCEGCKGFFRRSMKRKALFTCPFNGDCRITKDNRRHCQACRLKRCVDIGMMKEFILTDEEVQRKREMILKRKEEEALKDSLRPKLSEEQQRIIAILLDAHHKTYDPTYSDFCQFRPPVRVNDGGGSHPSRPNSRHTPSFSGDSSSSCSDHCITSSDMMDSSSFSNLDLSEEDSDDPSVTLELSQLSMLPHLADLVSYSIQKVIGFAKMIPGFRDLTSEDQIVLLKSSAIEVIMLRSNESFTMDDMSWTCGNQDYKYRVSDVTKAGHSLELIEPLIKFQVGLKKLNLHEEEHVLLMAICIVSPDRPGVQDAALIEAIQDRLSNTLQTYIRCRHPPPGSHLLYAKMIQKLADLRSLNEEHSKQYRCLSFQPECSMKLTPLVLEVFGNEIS
Sequence of Aryl hydrocarbon receptor (Homo sapiens) (P35869 whole entry, looked up): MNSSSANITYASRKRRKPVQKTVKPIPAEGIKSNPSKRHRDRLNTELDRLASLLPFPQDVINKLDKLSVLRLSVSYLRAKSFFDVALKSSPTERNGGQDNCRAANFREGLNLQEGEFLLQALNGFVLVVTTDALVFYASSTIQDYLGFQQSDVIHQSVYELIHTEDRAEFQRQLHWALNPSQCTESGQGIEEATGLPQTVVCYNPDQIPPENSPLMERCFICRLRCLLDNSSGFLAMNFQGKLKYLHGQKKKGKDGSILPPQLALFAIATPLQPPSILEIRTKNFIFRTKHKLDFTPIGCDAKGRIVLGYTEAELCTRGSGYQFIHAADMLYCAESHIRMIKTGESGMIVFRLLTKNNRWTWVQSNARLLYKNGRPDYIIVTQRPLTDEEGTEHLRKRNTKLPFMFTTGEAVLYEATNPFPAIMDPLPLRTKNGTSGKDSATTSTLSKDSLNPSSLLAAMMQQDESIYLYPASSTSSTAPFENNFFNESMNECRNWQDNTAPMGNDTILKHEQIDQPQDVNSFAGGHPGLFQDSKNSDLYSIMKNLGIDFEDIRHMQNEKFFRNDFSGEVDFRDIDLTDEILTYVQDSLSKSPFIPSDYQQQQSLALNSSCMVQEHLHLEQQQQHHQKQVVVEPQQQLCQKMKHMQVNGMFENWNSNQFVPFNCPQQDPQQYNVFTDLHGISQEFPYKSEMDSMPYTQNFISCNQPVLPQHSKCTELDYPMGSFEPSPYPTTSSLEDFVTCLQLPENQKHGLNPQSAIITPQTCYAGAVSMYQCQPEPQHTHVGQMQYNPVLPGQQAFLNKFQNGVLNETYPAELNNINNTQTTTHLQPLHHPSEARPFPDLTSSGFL

On to `OCCN1CCN(CCCN2c3ccccc3C=Cc3ccccc32)CC1`, for which the Potency in assay [1] is 29.8 µM (active) and inactive; in [3] it was 10.6 µM (active) and 26.6 µM (active). Also, the Potency entry in assay [2], in assay [4], in assay [5], in assay [6], in [7] and in assay [8] was “inactive” throughout. The Potency entry in [9] and in assay [10] was “inactive” each time. In addition, the compound was classed as inactive in assay [11].
Turning to `c1cc(CCCc2ccncc2)ccn1`, the Potency result in [1], in [3], in assay [12], in assay [13], in assay [4] and in assay [5] was “inactive” throughout. Also, the Potency result in assay [6], in assay [7], in assay [8], in assay [14], in assay [15] and in assay [9] was “inactive” in each case. The Potency result in assay [16] and in assay [10] was “inactive” throughout. Moreover, in assay [11], the compound was called inactive.
Turning to `CN(C)CCN(Cc1ccc(Cl)cc1)c1ccccn1`, the Potency entry in [1], in [2], in assay [12], in [13], in assay [4] and in assay [5] was “inactive” each time. The Potency entry in assay [6], in assay [17], in assay [8], in assay [15], in assay [18] and in assay [16] was “inactive” each time. Moreover, the Potency entry in assay [10] is “inactive”. The outcome in assay [11] was inactive.
For the compound `ClCCOCCOCCCl`, the Potency result in assay [1], in [2], in assay [12], in [19], in assay [13] and in assay [4] was “inactive” in each case. Besides, the Potency result in assay [5], in assay [6], in assay [17], in [7], in assay [8] and in assay [15] was “inactive” throughout. Besides, the Potency result in assay [9], in assay [16] and in assay [10] was “inactive” throughout. The result in [11] was inactive.
In the case of `C=CC(=O)OCCOCCOC(=O)C=C`, the Potency in [1] was 13.7 µM (active); in [4] it was 30.8 µM (active); in [7] it was 49.2 µM (active). In addition, the Potency result in [2] and in assay [5] was “inactive” each time.
With `CCCCCCCC#N`, the Potency entry in [1], in assay [3], in assay [12], in [19], in assay [4] and in assay [5] was “inactive” in each case. In addition, the Potency entry in [8], in [9] and in assay [16] was “inactive” each time. For the same compound, the result in assay [11] was inactive.
Consider `CCN(CC)CCNc1ccc(CNC=O)c2sc3ccc(OC)cc3c(=O)c12`, for which the Potency is 48.6 µM (active) in [1]; 5.45 µM (active) in assay [3]; 12.3 µM (active) in assay [19]; 48.6 µM (active) in assay [5]; 30.9 µM (active) in [7]; 15.5 µM (active) in assay [15]. Also, the Potency in [18] is 6.92 µM (active). The Potency result in [6], in assay [8] and in assay [10] was “inactive” in each case.
`O=C(Cl)c1cc(C(=O)Cl)cc(C(=O)Cl)c1`: the Potency result in [2], in assay [3], in [12], in assay [19], in assay [6] and in assay [7] was “inactive” throughout. In addition, the Potency entry in [8], in assay [14], in assay [15], in assay [20], in assay [9] and in assay [18] was “inactive” throughout. Moreover, in assay [16], the Potency result is “inactive”.
Take `CN1CCC(N(Cc2cccs2)c2ccccc2)CC1`: the Potency entry in assay [1], in [12], in assay [13] and in assay [5] was “inactive” in each case.
Consider `CN(C)CCCN1c2ccccc2Sc2ccccc21`, for which the Potency entry in assay [2], in [3], in assay [12], in assay [6], in assay [17] and in assay [8] was “inactive” throughout. The Potency result in assay [20], in [18] and in assay [10] was “inactive” each time. Besides, the Potency in assay [9] was 13.3 µM (active).
